This is a sample that favours compounds with a hit; in the whole collection about 9.4% have one here.
ELG1 genotoxic: inducers of genotoxicity in HEK293T ELG1-luciferase cells; HEK293T ELG1-luciferase reporter, luminescence, 16 h; Potency, µM (titrated, usually from 46 µM), for the others: at the top dose activity change, positive = activation, actives largely listed as activators; 1.3% of 330,000 active; AID 504466; also: % of control where 0% means no effect; nearly all actives have a fitted effect of over 60% in size
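After overnight (16 hr) compound treatment at 37 °C, ELG1-luciferase HEK293T cells were lysed with ONE-Glo; luminescence quantified 30 min later at room temperature.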
NPC1 prom act: activators of NPC1 promoter. Potency, µM (titrated, usually from 9.22 µM), for inactives: top-dose activation, usual class: activators. 2.4% of 320,000 active. Huh7 NPC1 promoter luciferase reporter, 24 h. AID 485313; also: % of control where 0% means no effect; nearly all actives have a fitted effect of over 60% in size
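Stably transfected Huh7 (NPC1 promoter→luciferase), 1500 cells/well in Opti-MEM + 10% FBS, 2 h settle, then compound 24 h at 37 °C. Luminescence after 10 min with Amplite reagent.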
FLuc counter: inhibits or activates purified firefly luciferase, miR-21 counter-screen; P08659; purified FLuc, Km substrates, luminescence inhibition; Potency, µM (top dose mostly 57.5 µM), inactives show top-dose activity change, negative = inhibition, most hits filed as inhibitors; 6.9% of 360,000 active; AID 588342;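 also: plate controls were vehicle for no effect and reference inhibitor for full effect; nearly all actives have a fitted effect of over 55% in size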
Target sequence (P08659 whole entry, looked up): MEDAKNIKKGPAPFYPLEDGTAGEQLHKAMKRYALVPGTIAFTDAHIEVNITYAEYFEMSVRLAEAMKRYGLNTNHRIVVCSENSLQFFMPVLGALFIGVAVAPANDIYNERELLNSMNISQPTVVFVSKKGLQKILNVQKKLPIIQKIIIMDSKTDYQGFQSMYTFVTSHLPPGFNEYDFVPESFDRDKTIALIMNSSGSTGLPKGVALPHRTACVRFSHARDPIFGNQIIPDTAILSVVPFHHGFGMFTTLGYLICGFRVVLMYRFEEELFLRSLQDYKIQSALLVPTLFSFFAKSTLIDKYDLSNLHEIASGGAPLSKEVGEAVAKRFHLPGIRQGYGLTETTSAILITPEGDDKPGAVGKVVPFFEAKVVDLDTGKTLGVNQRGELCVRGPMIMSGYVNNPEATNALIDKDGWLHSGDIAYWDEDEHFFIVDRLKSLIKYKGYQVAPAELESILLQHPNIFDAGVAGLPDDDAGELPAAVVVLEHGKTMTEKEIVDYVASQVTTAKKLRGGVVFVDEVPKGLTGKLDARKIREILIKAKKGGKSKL
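Purified P. pyralis luciferase, 10 nM final, with Km-level 10 uM D-luciferin and 10 uM ATP in 50 mM Tris acetate pH 7.5, 10 mM Mg acetate, 0.01% Tween-20, 0.05% BSA; 6-point qHTS titration about 60 µM downward; luminescence read.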
Rab9 promoter act: Rab9 promoter activation | AID 485297 | Huh7 Rab9 promoter-luciferase reporter, luminescence, 24 h | 2.8% of 320,000 active | Potency, µM (top dose mostly 9.22 µM), for the others: at the top dose activation, negative = inhibition, most hits filed as activators; also: % of control where 0% means no effect; nearly all actives have a fitted effect of over 60% in size
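Cells were plated at 1500 per well in reduced-serum medium with 10% FBS and left 2 h. Compound in DMSO was then added for 24 h at 37 °C. Reporter signal was read by luminescence after 10 min with luciferase detection reagent.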
SMN2 splice up: enhancers of SMN2 splice variant expression; Potency, µM (doses to about 46.1 µM), inactives show at the highest dose activity change, positive = activation, actives largely listed as activators; AID 1458; HEK293 SMN2-luciferase splicing reporter, luminescence, 30-36 h; 2.8% of 210,000 active; also: % of control where 0% means no effect; nearly all actives have a fitted effect of over 55% in size
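HEK293 cells carry an SMN2 […]–luciferase reporter in which exon 7 inclusion puts luciferase in frame. Cells were plated 10-12 h before compound addition, then incubated 30-36 h at 37C. ONE-Glo luminescence was read; sodium butyrate at 4.5 mM final served as control.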
ELG1 repair inh: inhibitors of ELG1-dependent DNA repair in HEK293T cells; 2.3% of 330,000 active; HEK293T ELG1-luciferase reporter, luminescence, 16 h; DNA damage induced by 5-fluorouridine; Potency, µM (series often up to 46.1 µM), for the others: top-dose activity change, negative = inhibition, usual class: inhibitors; also: % is scaled to controls: 0 for no effect and ±100 for the full control effect; nearly all actives have a fitted effect of over 55% in size
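5-Fluorouridine DNA damage + compound/DMSO, 2,000 cells/well, 16 h, 37 °C/5% CO2. ONE-Glo, 30 min RT, luminescence. Readout = decrease in reporter signal.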
* marks the source's active call; other numbers are inactive results; ? = inconclusive; . = no result given; [ ] = remark or other dose. Calls follow the shape of the dose curve; as a rule, active = well fitted curve in the direction sought with a large enough effect; inconclusive = small, poorly fitted or top-dose-only effect, or another doubt; inactive = no such curve, though single readings can be large; an effect the other way counts as inactive or inconclusive. Potency is read from the fitted curve at half-maximal effect.

SMILES	ELG1 genotoxic	NPC1 prom act	FLuc counter	Rab9 promoter act	SMN2 splice up	ELG1 repair inh
CCCn1c2c(c(=N)c3c1CCC3)CCC2	-7%	-28%	-2%	-36%	.	18µM*
O=C(CCCc1cccs1)Nc1ccc2c(c1)OCO2	?	2.2µM*	11µM*	2.8µM*	14µM*	?
Cc1cc(NC(=O)c2ccc3c(c2)N(Cc2cccc(Cl)c2)C(=O)c2ccccc2S3(=O)=O)ccc1Br	.	.	1%	.	6%	.
COC(=O)c1sccc1-c1ccc(C(=O)Nc2ccccc2)o1	?	3.5µM*	7.6µM*	2.2µM*	?	?
Nc1ccc(NC(=O)NC2CCCCC2)cc1	?	24%	?	?	.	?
Cc1ccc2nc(-c3cc(-c4ccccc4)no3)cn2c1	0.26µM*	0.79µM*	0.21µM*	0.25µM*	.	?
COc1ccc2oc(=O)cc(CN3CCN(c4ccccc4OC)CC3)c2c1	.	.	-8%	.	-4%	.
O=C(NCc1cccnc1)c1c[nH]c2cc3c(cc2c1=O)OCCO3	?	-1%	6µM*	2%	-44%	-10%
COc1ccc2c(=O)c(C(=O)NCCc3ccccc3)c[nH]c2c1	11%	?	17µM*	?	.	?
CCCS/C(N)=N/N=C/c1cc(C)ccc1O	6.5µM*	3.2µM*	2.4µM*	?	-14%	?
CCOC(=O)C1CCCN(C(=O)C2CCN(S(=O)(=O)c3c(C)noc3/C=C/c3ccc(C)cc3)CC2)C1 (stereo not given)	.	.	-2%	.	.	.
COc1cc(NC(=O)NC(C)c2c(-n3cccc3)sc3c2CCN(C)C3)cc(OC)c1 (stereo not given)	.	.	2%	.	.	.
N=c1ccn2c(n1)OCC1C2O[C@@H](O)[C@H]1O (stereo not given in full)	.	.	.	.	-27%	.
CCOC(=O)c1sc(NC(=S)NC(=O)CC(C)C)cc1C	4%	23%	19µM*	?	-11%	30%
CCOc1ccccc1CNC(=O)c1ccc(Cn2c(SCc3ccccc3)nc3cccnc32)cc1	.	.	2.7µM*	.	-6%	.
c1cc(CSc2nnc(-c3ccc4c(c3)OCO4)o2)ccn1	12%	2.5µM*	?	2.5µM*	6%	?
COc1ccccc1NC(=O)CN(Cc1ccco1)C(=O)c1ccc(-n2nc(C)cc2C)cc1	-4%	-1%	2%	2%	-1%	23µM*
CCS(=O)(=O)Nc1ccc(C2=NN(C(=O)c3ccco3)C(c3cccs3)C2)cc1 (stereo not given)	-16%	0%	-3%	6%	.	0%
O=C(NCC1CCOCC1)c1cc(COc2cccc(C(F)(F)F)c2)on1	-9%	-1%	0%	1%	.	16µM*
Cc1cc(C)c(S(=O)(=O)NCCc2cc3ccc(C)cc3[nH]c2=O)c(C)c1	.	.	-2%	.	2%	.
O=C(C1CCC(Cn2c(=O)c3sccc3n(Cc3cccc(F)c3)c2=O)CC1)N1CCCCC1 (stereo not given)	.	.	-12%	.	.	.
Cc1cccc(Cn2c(O)c(N=NC(=S)Nc3ccccc3F)c3ccccc32)c1	-11%	-12%	-2%	-4%	.	3.7µM*
Cc1ccc(CSc2ncc(Cl)c(C(=O)Nc3nnc(C)s3)n2)cc1	.	.	15µM*	.	-4%	.
O=C(CSc1nnc(-c2cccs2)o1)N1CCCCC1	9.2µM*	2.5µM*	21µM*	1.6µM*	13µM*	?
O=C(Nc1nnc(N2CCCCCC2)s1)c1cc(-c2ccc(Br)cc2)on1	-4%	2%	-15%	-2%	-34%	22%
SMILES	ELG1 genotoxic	NPC1 prom act	FLuc counter	Rab9 promoter act	SMN2 splice up	ELG1 repair inh
CCCN(CCC)c1nc(-c2ccccn2)nc2ccccc12	-10%	-37%	6%	-55%	.	?
CCn1cc(/C=C(\NC(=O)c2ccccc2Cl)C(=O)NCCN2CCOCC2)c2ccccc21	-3%	1%	17µM*	-1%	.	-3%
COc1ccc(Cl)cc1C(=O)NNC(=O)c1csc(N2CCOCC2)n1	-6%	-1%	-16%	3%	.	6%
Nc1nc(-c2cccnc2)nc2sc3c(c12)CCCC3	7.3µM*	2µM*	1.1µM*	3.2µM*	11µM*	?
Cc1nnsc1C(=O)NNc1ccc(C(C)(C)C)cc1	-5%	1%	-3%	2%	.	1%
C/C(=N\NC(=O)OC(C)(C)C)c1ccc(-n2ccnc2)cc1	0%	-1%	-3%	1%	4%	6%
COc1ccc(N(C(=O)c2ccccc2)S(=O)(=O)c2ccc3c(c2)n(C)c(=O)n3C)cc1	.	.	-1%	.	14%	.
N#Cc1nc(/C=C/c2ccc(F)cc2)oc1N1CCCCCC1	.	.	-10%	.	-1%	.
COc1ccc(S(=O)(=O)c2c(Nc3cccc(C)c3C)sc(C(=O)c3ccccc3)c2N)cc1	.	.	5%	.	-11%	.
CC(C)C(NC(=O)C1CCCCC1)C(=O)Nc1ccncc1 (stereo not given)	0%	-2%	2%	1%	4%	-7%
OCCCNCc1ccncc1	.	.	.	.	4%[9.22 µM]	.
CCN(CC)S(=O)(=O)c1ccc(N2CCOCC2)c(NC(=O)Cc2cccc3ccccc23)c1	-2%	-1%	-17%	0%	-5%	7.3µM*
COc1ccc(CNC(=O)CCC(=O)N2CCSc3ccccc32)cc1	.	.	5%	.	.	.
O=C(c1cc(-c2ccccc2)on1)N1CCCCCC1	2.3µM*	1.4µM*	9.5µM*	3.5µM*	.	?
CC1Cc2cc(S(=O)(=O)CCC(=O)Nc3ccccc3F)ccc2N1C(=O)C1CC1 (stereo not given)	.	.	-7%	.	.	.
COc1ccc(Cc2noc(CN3CCCC(C(=O)c4cccs4)C3)n2)cc1OC (stereo not given)	-12%	-2%	0%	-4%	.	18µM*
Cc1ccc(-c2nn(-c3ccccc3)cc2C(N)=O)o1	0%	1%	?	-5%	18%	5%
COc1cccc(C(=O)Nc2ccc3c(c2)C(=O)c2ccccc2C3=O)c1	?	3.2µM*	?	?	-15%[1.84 µM]	?
Cc1ccccc1CN1C(=O)/C(=C\c2ccc(C(=O)NCCN3CCOCC3)cc2)Sc2ccccc21	1%[9.26 µM]	1%	-4%	-3%	.	?
COc1ccc(OC)c(CNC(=O)c2ccc(C)c(NC(=O)c3nsc4ccccc34)c2)c1	.	.	-5%	.	.	.
COc1ccc(C(=O)Nc2cccc(NC(=O)c3cccs3)c2)cc1OC	-6%	5%	11µM*	8%	.	15µM*
O=S(=O)(c1ccc2ccccc2c1)N1CCN(C(=S)Nc2ccc(F)c(Cl)c2)CC1	-4%	-2%	10%	-1%	2%[1.84 µM]	?
COC(=O)N1C2=C(c3ccccc3[C@@H]1CC(=O)Nc1ccc3cc4ccccc4cc3c1)[C@@H]1C(=O)N(c3ccccc3)C(=O)[C@@H]1[C@H](C)C2	.	.	.	.	-2%[9.22 µM]	.
